# Results: PubChem BioAssay (EPA / NIEHS)
# Records with an inconclusive call do not appear. Activity calls are given as the source filed them. The calls were made as follows: active = hit-call score of the fitted dose curve at least 0.9, where 1 is the maximum; inconclusive = response in the unintended direction; inactive = score below 0.9.
# Legend:
# AR (gene 367) = AR (gene 367) (UniProt P10275); assay: ACEA_AR_agonist_80hr: ACEA Biosciences xCELLigence Real-Time Cell Analysis on Androgen Receptor Agonism for Proliferation (AID 2283783);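 also: hits increase impedance growth signal above DMSO baseline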
# How it was run: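 22Rv1 human prostate cancer cells were seeded after preconditioning in assay medium and monitored overnight, then dosed in an eight-point 1:4 dilution series from 100 uM (≤0.5% DMSO). Impedance-based growth was read at 80 h, gain-of-signal versus DMSO.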
# [1] = test system: turtle Androgen Receptor (AR), gene 101947425; assay: ATG_trAR_XSP1: Attagene TRANS-FACTORIAL Multi-Species (XSP1) HepG2 Assay for turtle Androgen Receptor (AR) (AID 2283786)
# How it was run: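 HepG2 cells transiently transfected with a turtle AR–GAL4 chimera and GAL4-UAS reporter, co-treated with 3 nM 6-alpha-fluorotestosterone for partial stimulation. Reporter mRNA is quantified at 24 h by RT-PCR and capillary electrophoresis, gain-of-signal versus DMSO.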
# [2] = ACEA_AR_agonist_AUC_viability: ACEA Biosciences xCELLigence Real-Time Cell Analysis on Androgen Receptor Agonism for Viability (AID 2283775);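 as to AC50: viability read 80 hours after compound addition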
# How it was run: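 Real-time impedance tracking of 22Rv1 growth, readings every 5 min for 5 h then hourly; area-under-curve viability endpoint at 80 hours, relative to DMSO. Compounds at eight concentrations, 1:4 steps, top 100 uM, n = 2.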
# [3] = ACEA_AR_antagonist_AUC_viability: ACEA Biosciences xCELLigence Real-Time Cell Analysis on Androgen Receptor Antagonism for Viability (AID 2283776);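 also: hits lower the growth signal relative to DMSO meaning cytotoxicity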
# How it was run: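 22Rv1 human prostate cancer cells were seeded on electrode plates, monitored overnight, then exposed to eight 1:4 dilutions from 100 uM final. Impedance-based growth kinetics at 80 h gave an AUC viability endpoint normalized to DMSO.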
# [4] = ACEA_ER_AUC_viability: ACEA Biosciences xCELLigence Real-Time Cell Analysis on Estrogen Receptor Agonism for Viability (AID 2283782);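 also: continuous compound exposure with impedance area under curve over 80 h; hit means loss of impedance signal meaning reduced cell growth or viability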
# How it was run: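 T-47D human breast cells in phenol red-free RPMI1640 with 10% charcoal-stripped FBS were dosed with an 8-point 1:4 dilution series from 100 uM top final concentration, in duplicate. Impedance-based growth was followed for 80 h; AUC analysed versus DMSO.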
# [5] = test system: zebrafish Estrogen Receptor (ESR2A), gene 317734; assay: ATG_zfER2a_XSP1: Attagene TRANS-FACTORIAL Multi-Species (XSP1) HepG2 Assay for zebrafish Estrogen Receptor (ESR2A) (AID 2283778)
# How it was run: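 HepG2 cells transiently transfected with multiplexed GAL4-UAS reporter units and chimeric NR-GAL4 receptors; 24 h compound exposure with 3 nM 6-alpha-fluorotestosterone present. Reporter mRNA quantified by RT-PCR and capillary electrophoresis, gain-of-signal fitted relative to DMSO.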
# [6] = molecular target: chicken Estrogen Receptor (ESR1), ESR1 (gene 396099) (UniProt P06212); assay: ATG_chERa_XSP1: Attagene TRANS-FACTORIAL Multi-Species (XSP1) HepG2 Assay for chicken Estrogen Receptor (ESR1) (AID 2283779)
# How it was run: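 HepG2 cells transiently transfected with multiplexed GAL4-UAS reporter units expressing chimeric NR-Gal4 proteins; 3 nM 6-alpha-fluorotestosterone present. Reporter mRNA measured 24 h after dosing by RT-PCR, FAM labelling, HpaI digest and capillary electrophoresis; gain of signal versus DMSO.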
# [7] = molecular target: Estrogen receptor (Homo sapiens) (UniProt P03372); assay: ATG_hERa_XSP1: Attagene TRANS-FACTORIAL Multi-Species (XSP1) HepG2 Assay for human Estrogen Receptor (ESR1) (AID 2283780)
# How it was run: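 HepG2 cells transiently transfected with GAL4-UAS reporter units and chimeric NR-Gal4 constructs; 24 h after dosing, reporter mRNA quantified by RT-PCR and capillary electrophoresis. Medium contained 3 nM 6-alpha-fluorotestosterone; activity fitted as gain-of-signal versus DMSO.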
# [8] = test system: turtle Estrogen Receptor (ESR1), gene 101933533; assay: ATG_trERa_XSP1: Attagene TRANS-FACTORIAL Multi-Species (XSP1) HepG2 Assay for turtle Estrogen Receptor (ESR1) (AID 2283781)
# How it was run: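 HepG2 cells transiently transfected with GAL4-UAS reporter units and chimeric NR-Gal4 constructs, dosed for 24 h with 3 nM 6-alpha-fluorotestosterone present. Reporter mRNA was quantified by RT-PCR, fluorescent labelling and capillary electrophoresis, with gain of signal fitted relative to DMSO.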
# [9] = test system: frog Estrogen Receptor (ESR1), gene 398734; assay: ATG_frER1_XSP1: Attagene TRANS-FACTORIAL Multi-Species (XSP1) HepG2 Assay for frog Estrogen Receptor (ESR1) (AID 2283777)
# How it was run: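 Read-out: fluorescent reporter mRNA via RT-PCR, HpaI digestion and capillary electrophoresis, after 24 h chemical exposure of transiently transfected human HepG2 cells expressing exogenous NR-Gal4 chimeras. DMSO served as baseline for positive-direction fitting.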
# Chain of AR (gene 367) (P10275 whole entry, looked up): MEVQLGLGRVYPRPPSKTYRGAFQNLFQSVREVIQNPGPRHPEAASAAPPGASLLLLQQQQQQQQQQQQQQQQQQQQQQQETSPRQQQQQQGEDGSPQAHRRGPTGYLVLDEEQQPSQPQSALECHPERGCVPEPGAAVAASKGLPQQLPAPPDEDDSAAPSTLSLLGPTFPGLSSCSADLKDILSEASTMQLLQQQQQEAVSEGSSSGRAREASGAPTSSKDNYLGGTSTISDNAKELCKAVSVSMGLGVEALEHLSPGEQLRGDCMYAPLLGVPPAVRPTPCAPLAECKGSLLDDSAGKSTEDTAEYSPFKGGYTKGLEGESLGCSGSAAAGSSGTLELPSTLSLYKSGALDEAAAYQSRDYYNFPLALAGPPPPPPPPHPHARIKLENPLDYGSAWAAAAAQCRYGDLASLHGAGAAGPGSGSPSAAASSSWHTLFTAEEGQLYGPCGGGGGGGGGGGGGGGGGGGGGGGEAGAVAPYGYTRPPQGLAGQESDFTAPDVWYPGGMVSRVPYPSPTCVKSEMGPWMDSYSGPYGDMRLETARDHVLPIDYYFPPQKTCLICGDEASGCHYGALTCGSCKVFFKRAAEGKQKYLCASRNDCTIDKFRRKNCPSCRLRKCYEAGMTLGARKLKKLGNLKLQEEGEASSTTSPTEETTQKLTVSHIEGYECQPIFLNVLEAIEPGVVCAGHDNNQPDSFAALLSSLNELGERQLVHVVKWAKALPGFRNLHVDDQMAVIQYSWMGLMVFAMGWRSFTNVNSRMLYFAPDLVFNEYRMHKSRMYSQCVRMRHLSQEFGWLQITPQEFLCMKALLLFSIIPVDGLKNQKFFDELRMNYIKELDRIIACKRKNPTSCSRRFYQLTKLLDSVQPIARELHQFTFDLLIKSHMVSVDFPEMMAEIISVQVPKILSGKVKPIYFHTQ
# Chain of Estrogen receptor (Homo sapiens) (P03372 whole entry, looked up, the tested form may be a part): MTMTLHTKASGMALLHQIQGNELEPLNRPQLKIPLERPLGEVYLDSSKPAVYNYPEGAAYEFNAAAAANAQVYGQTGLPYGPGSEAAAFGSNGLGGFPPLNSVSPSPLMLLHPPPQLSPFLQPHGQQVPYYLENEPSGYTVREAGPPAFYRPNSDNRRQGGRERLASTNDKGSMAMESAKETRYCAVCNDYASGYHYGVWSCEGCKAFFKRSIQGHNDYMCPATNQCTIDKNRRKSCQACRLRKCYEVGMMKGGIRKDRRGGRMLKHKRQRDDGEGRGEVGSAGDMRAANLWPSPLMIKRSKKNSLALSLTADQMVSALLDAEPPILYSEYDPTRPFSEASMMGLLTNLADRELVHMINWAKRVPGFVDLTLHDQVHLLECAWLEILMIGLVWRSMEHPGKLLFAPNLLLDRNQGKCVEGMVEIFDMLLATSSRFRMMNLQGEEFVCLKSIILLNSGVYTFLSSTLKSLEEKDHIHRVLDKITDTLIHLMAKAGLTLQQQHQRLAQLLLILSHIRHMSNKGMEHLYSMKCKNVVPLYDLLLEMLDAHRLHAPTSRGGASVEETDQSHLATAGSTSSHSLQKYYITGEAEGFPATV
# Chain of chicken Estrogen Receptor (ESR1), ESR1 (gene 396099) (P06212 whole entry, looked up, the tested form may be a part): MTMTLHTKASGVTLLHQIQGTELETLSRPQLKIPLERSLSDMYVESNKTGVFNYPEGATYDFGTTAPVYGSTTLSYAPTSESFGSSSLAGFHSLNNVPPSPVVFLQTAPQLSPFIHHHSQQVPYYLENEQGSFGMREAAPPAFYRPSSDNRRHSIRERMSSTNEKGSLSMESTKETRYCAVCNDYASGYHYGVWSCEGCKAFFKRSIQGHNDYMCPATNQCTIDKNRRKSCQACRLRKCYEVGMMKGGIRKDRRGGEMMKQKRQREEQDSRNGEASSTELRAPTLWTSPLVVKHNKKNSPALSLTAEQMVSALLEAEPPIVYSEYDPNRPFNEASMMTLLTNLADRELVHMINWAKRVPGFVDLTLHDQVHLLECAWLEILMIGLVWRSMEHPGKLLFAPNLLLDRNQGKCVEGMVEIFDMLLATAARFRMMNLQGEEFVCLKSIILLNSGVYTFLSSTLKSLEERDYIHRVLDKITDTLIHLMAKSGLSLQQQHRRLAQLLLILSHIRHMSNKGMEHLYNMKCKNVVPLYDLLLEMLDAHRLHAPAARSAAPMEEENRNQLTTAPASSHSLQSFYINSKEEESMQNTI
smiles,measurement,setting,value
CC1(C)CCC(=Cc2ccc(Cl)cc2)C1(O)Cn1cncn1 (centres undefined),outcome,AR (gene 367),inactive
Cc1c(COC(=O)[C@@H]2[C@H](/C=C(\Cl)C(F)(F)F)C2(C)C)cccc1-c1ccccc1,outcome,[1],inactive
CC1(C)C(C=C(Cl)Cl)C1C(=O)OC(C#N)c1cccc(Oc2ccccc2)c1 (centres undefined),outcome,[1],inactive
CCCCC(C#N)(Cn1cncn1)c1ccc(Cl)cc1 (centres undefined),AC50,[2],83.1 µM (active)
same,AC50,[3],79 µM (active)
same,outcome,[4],inactive
CCN(CC)c1nc(C)cc(OP(=S)(OC)OC)n1,AC50,[2],87.1 µM (active)
same,AC50,[3],83.3 µM (active)
same,outcome,[4],inactive
O=C(Nc1ccccc1-c1ccc(Cl)cc1)c1cccnc1Cl,AC50,[2],61.3 µM (active)
same,AC50,[3],50 µM (active)
same,outcome,[4],inactive
CC1(C)C(C(=O)OC(C#N)c2cccc(Oc3ccccc3)c2)C1(C)C (centres undefined),AC50,[2],50 µM (active)
same,AC50,[3],50 µM (active)
same,AC50,[4],89.4 µM (active)
COCc1cnc(C2=NC(C)(C(C)C)C(=O)N2)c(C(=O)O)c1 (centres undefined),outcome,[4],inactive
same,outcome,AR (gene 367),inactive
CCCCC(O)(Cn1cncn1)c1ccc(Cl)cc1Cl (centres undefined),AC50,[2],69.8 µM (active)
same,AC50,[3],50 µM (active)
same,AC50,[4],75.5 µM (active)
same,outcome,AR (gene 367),inactive
CCNC(=O)NC(=O)C(C#N)=NOC,outcome,[3],inactive
same,outcome,[4],inactive
Clc1cccc(C(Cl)(Cl)Cl)n1,outcome,[2],inactive
same,outcome,[3],inactive
same,outcome,[4],inactive
Nc1c(Cl)c(Cl)nc(C(=O)O)c1Cl,outcome,[2],inactive
same,outcome,[3],inactive
same,outcome,[4],inactive
COc1ccc(-c2ccccc2)cc1NNC(=O)OC(C)C,outcome,[2],inactive
same,outcome,[3],inactive
same,outcome,[4],inactive
CO/N=C(/C1=NOCCO1)c1ccccc1Oc1ncnc(Oc2ccccc2Cl)c1F,AC50,[2],43 µM (active)
same,AC50,[3],55.5 µM (active)
same,AC50,[4],91.8 µM (active)
CNC(=O)Oc1cccc2ccccc12,AC50,[3],24.8 µM (active)
same,outcome,[4],inactive
O=C(O)c1c(Cl)ccc2cc(Cl)cnc12,outcome,[3],inactive
same,outcome,[4],inactive
CCOc1cc(C(C)(C)C)ccc1C1COC(c2c(F)cccc2F)=N1 (centres undefined),AC50,[2],24 µM (active)
same,AC50,[3],19.1 µM (active)
same,AC50,[4],51.2 µM (active)
same,outcome,AR (gene 367),inactive
CCSC(=O)N1CCCCCC1,outcome,[2],inactive
same,outcome,[3],inactive
same,outcome,[4],inactive
CC(C)N1C(=O)c2ccccc2NS1(=O)=O,outcome,[2],inactive
same,outcome,[3],inactive
same,outcome,[4],inactive
COC(=O)N(C(=O)N1CO[C@@]2(C(=O)OC)Cc3cc(Cl)ccc3C2=N1)c1ccc(OC(F)(F)F)cc1,AC50,[2],18.3 µM (active)
same,AC50,[3],18.5 µM (active)
same,AC50,[4],69.2 µM (active)
O=P(O)(O)CCCl,outcome,[2],inactive
same,outcome,[3],inactive
same,outcome,[4],inactive
COc1cc(Cl)c(OC)cc1Cl,outcome,[2],inactive
same,outcome,[3],inactive
same,outcome,[4],inactive
OC(c1ccc(Cl)cc1)(c1ccc(Cl)cc1)C(Cl)(Cl)Cl,AC50,[2],14.5 µM (active)
same,AC50,[3],13 µM (active)
same,AC50,[4],26.4 µM (active)
CSC(=O)c1c(C(F)F)nc(C(F)(F)F)c(C(=O)SC)c1CC(C)C,AC50,[3],37.4 µM (active)
same,outcome,[5],inactive
same,outcome,[6],inactive
same,AC50,[7],6.12 µM (active)
same,outcome,[8],inactive
same,AC50,[4],81.2 µM (active)
CC(C)Oc1cccc(NC(=O)c2ccccc2C(F)(F)F)c1,outcome,[2],inactive
same,outcome,[3],inactive
same,outcome,[4],inactive
COP(=S)(OC)SCn1nnc2ccccc2c1=O,AC50,[2],79.9 µM (active)
same,AC50,[3],64.7 µM (active)
same,outcome,AR (gene 367),inactive
CS(=O)(=O)c1cc(C(F)(F)F)ccc1C(=O)c1cnoc1C1CC1,outcome,[3],inactive
same,outcome,[4],inactive
Nc1c(Cl)c(F)nc(OCC(=O)O)c1Cl,outcome,[2],inactive
same,outcome,[3],inactive
same,outcome,AR (gene 367),inactive
CNC(=O)N(C)c1nnc(C(C)(C)C)s1,outcome,[2],inactive
same,outcome,[3],inactive
same,outcome,[4],inactive
Cc1cc(C)nc(Nc2ccccc2)n1,outcome,[2],inactive
same,outcome,[3],inactive
same,outcome,[4],inactive
CCCCOCN(C(=O)CCl)c1c(CC)cccc1CC,AC50,[2],85.2 µM (active)
same,AC50,[3],70.9 µM (active)
same,AC50,[4],87.6 µM (active)
same,AC50,AR (gene 367),10.5 µM (active)
Cc1cnc(C2=NC(C)(C(C)C)C(=O)N2)c(C(=O)O)c1 (centres undefined),outcome,[2],inactive
same,outcome,[3],inactive
same,outcome,AR (gene 367),inactive
CCCC(=NOCC)C1=C(O)CC(CC(C)SCC)CC1=O (centres undefined),AC50,[2],79.5 µM (active)
same,outcome,[3],inactive
same,outcome,[4],inactive
CCOP(=O)(OCC)Oc1nc(Cl)c(Cl)cc1Cl,AC50,[2],72.4 µM (active)
same,AC50,[3],72.7 µM (active)
same,AC50,[4],68.3 µM (active)
same,outcome,AR (gene 367),inactive
CC(C)NC(=O)N1CC(=O)N(c2cc(Cl)cc(Cl)c2)C1=O,AC50,[2],11.2 µM (active)
same,AC50,[9],100 µM (active)
same,outcome,[5],inactive
same,outcome,[6],inactive
same,AC50,[7],10.3 µM (active)
same,AC50,[8],41.4 µM (active)
same,outcome,[4],inactive
N#Cc1c[nH]cc1-c1cccc2c1OC(F)(F)O2,AC50,[2],32.5 µM (active)
same,outcome,[4],inactive
CC(C)Nc1nc(Cl)nc(NC(C)C)n1,outcome,[3],inactive
same,outcome,[4],inactive
COC(=O)NS(=O)(=O)c1ccc(N)cc1,outcome,[3],inactive
same,outcome,[4],inactive
CC(C)N1C(=O)N(c2ccccc2)CSC1=NC(C)(C)C,AC50,[2],28.9 µM (active)
same,AC50,[3],50 µM (active)
same,AC50,[4],89.6 µM (active)
